The nature of this assay: differential killing of epithelial or mesenchymal cells, primary screen, imaging, PC-3E GFP, TEM4-18 mCherry, co-culture (AID 1345086).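 As to all read-outs here: cells exposed to compound for 72 h before imaging.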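 As to red/green cell ratio (normalised): normalised mesenchymal count divided by normalised epithelial count so high means epithelial killing.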 The note with it: imaging cell counts, at 1 µM; for red/green cell ratio (normalised): actives lie on both sides, counts scaled to control wells, 1 = unselective.
[1] abbreviates: measured here: epithelial PC-3E GFP cell survival.
[2] abbreviates: measured here: mesenchymal TEM4-18 mCherry cell survival.

Results on 37 compounds are retold here after PubChem BioAssay.

Each structure is given as a SMILES string. Calls of active or inactive are those of the source.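 The calls were made as follows: active = compounds killing one labelled cell type while sparing the other, by normalised counts and ratio limits, not self-fluorescent; inactive = the rest.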

With `CC1=CC2C(C(C)C)CCC(C)(O)C2CC1` (stereo unspecified), the red/green cell ratio (normalised) was 1.01 (inactive). The compound also had a normalised cell number under setting [1] of 1.1. Moreover, under setting [2], the normalised cell number is 1.11.

`CC12CCC3C(CC3(C)C)C3(C1)OC(=O)CC(C(=O)O)C3CC2` (stereo unspecified): the red/green cell ratio (normalised) is 0.86 (inactive). Also, under setting [1], the normalised cell number turned out to be 1.03. Further, under setting [2], the normalised cell number was found to be 0.88.

For `O=C(NCc1ccccc1)C1O[C@H](NCc2ccccc2)[C@@H](O)[C@@H](O)C1O` (stereo partly specified), the red/green cell ratio (normalised) is 1.04 (inactive). This compound had a normalised cell number under setting [1] of 1.09. Moreover, under setting [2], the normalised cell number stood at 1.13.

Regarding `CC(=O)O[C@@H]1CC2C(C)(C)[C@H](O)C[C@H](O)[C@]2(C)C2CC[C@@]3(C)[C@H](c4ccoc4)OC(=O)[C@H]4O[C@]43[C@@]21C` (stereo partly specified), the red/green cell ratio (normalised) is 1.01 (inactive). Moreover, under setting [1], the normalised cell number came out at 1.01. Under setting [2], the normalised cell number is 1.03.

As for `C[C@@H]1Cc2cccc(O)c2C(=O)O1`, the red/green cell ratio (normalised) is 1.03 (inactive). Under setting [1], this compound returned a normalised cell number of 0.83. Further, the normalised cell number under setting [2] turned out to be 0.85.

Consider `O=C1NCC[C@H]1Oc1ccc(Oc2cnc3ccc(Cl)cc3n2)cc1`, for which the red/green cell ratio (normalised) was 0.76 (inactive). Also, under setting [1], the normalised cell number came to 1.18. This compound also came in with a normalised cell number under setting [2] of 0.9.

For `O=C(Nc1ccccc1)Nc1ccc(CO)cc1`, the red/green cell ratio (normalised) was 0.81 (inactive). This compound also showed a normalised cell number under setting [1] of 1.24. In addition, the normalised cell number under setting [2] amounted to 1.01.

For `O=c1cc(-c2ccccc2)oc2cc(O)ccc12`, the red/green cell ratio (normalised) is 0.8 (inactive). Besides, the normalised cell number under setting [1] came out at 1.2. Besides, under setting [2], the normalised cell number was 0.97.

Consider `CC1CN(c2c(F)c(N)c3c(=O)c(C(=O)O)cn(C4CC4)c3c2F)C[C@H](C)N1` (stereo partly specified), for which the red/green cell ratio (normalised) is 0.99 (inactive). The same compound registered a normalised cell number under setting [1] of 1.03. Under setting [2], this compound came in with a normalised cell number of 1.02.

With `CC(=O)OCC(=O)[C@@]1(O)CCC2C3C[C@H](C)C4=CC(=O)C=CC4(C)C3[C@@H](O)CC21C` (stereo partly specified), the red/green cell ratio (normalised) is 1.09 (inactive). The normalised cell number under setting [1] worked out at 1.16. In addition, the normalised cell number under setting [2] was 1.27.

For the compound `COC(=O)c1cc(OC)cc(OC(=O)c2c(O)cc3cc(C)oc(=O)c3c2O)c1O`, the red/green cell ratio (normalised) is 0.92 (inactive). Also, the normalised cell number under setting [1] stood at 0.94. The compound further had a normalised cell number under setting [2] of 0.86.

With `CC(CC(=O)N1CCOC1=O)N1C(=S)OC[C@@H]1c1ccccc1` (stereo partly specified), the red/green cell ratio (normalised) is 1.05 (inactive). Under setting [1], this compound yielded a normalised cell number of 0.85. The normalised cell number under setting [2] was 0.89.

With `Cc1ccc(S(=O)(=O)O[C@H]2CCOC2=O)cc1`, the red/green cell ratio (normalised) is 0.92 (inactive). Also, under setting [1], the normalised cell number amounted to 1.16. Under setting [2], the normalised cell number stood at 1.06.

With `CC1(C)C[C@@H]2C(=O)CC[C@@H]3O[C@]3(C)CC[C@H]21`, the red/green cell ratio (normalised) is 0.92 (inactive). Moreover, under setting [1], the normalised cell number was 0.93. The compound further returned a normalised cell number under setting [2] of 0.85.

Consider `NC(=O)C[C@H](NC(=O)OCc1ccccc1)C(=O)O`, for which the red/green cell ratio (normalised) is 1.25 (inactive). This compound had a normalised cell number under setting [1] of 0.87. Under setting [2], this compound gave a normalised cell number of 1.08.

Regarding `COC(=O)c1cn(C2CC2)c2c(OC)c(F)c(F)c(N)c2c1=O`, the red/green cell ratio (normalised) was 1.1 (inactive). Under setting [1], this compound returned a normalised cell number of 0.97. Under setting [2], this compound gave a normalised cell number of 1.07.

Take `C[C@H]1[C@H](C)CC[C@]2(C(=O)O)CC[C@]3(C)C(=CCC4[C@@]5(C)C[C@@H](O)[C@H](O)[C@@](C)(CO)C5[C@H](O)C[C@]43C)[C@H]12` (stereo partly specified): the red/green cell ratio (normalised) was 1.27 (inactive). In addition, the normalised cell number under setting [1] is 0.92. Moreover, under setting [2], the normalised cell number is 1.17.

Consider `O=C(NCC[C@H](O)C(=O)O)OCc1ccccc1`, for which the red/green cell ratio (normalised) was 1.04 (inactive). Under setting [1], the normalised cell number amounted to 1.09. Under setting [2], this compound returned a normalised cell number of 1.14.

On to `CC(=O)C(C)(C)[C@H]1OC2CC[C@@]3(C)[C@@](O)(CC[C@H]4Cc5c([nH]c6ccccc56)[C@@]43C)C2=CC1=O` (stereo partly specified), for which the red/green cell ratio (normalised) was 0.87 (inactive). For the same compound, the normalised cell number under setting [1] was found to be 1.15. The normalised cell number under setting [2] came out at 1.

Regarding `O=C(O)C1CC(C2CCCCN2)CN2CCCCC12` (stereo unspecified), the red/green cell ratio (normalised) was 1.06 (inactive). Moreover, under setting [1], the normalised cell number is 0.95. In addition, the normalised cell number under setting [2] came out at 1.

As to `COC(=O)C[C@@H]1C2(C)C(=O)[C@@H](CC3=C4C=C(OC)O[C@@H](c5ccoc5)[C@]4(C)CCC32)[C@H](O)C1(C)C` (stereo partly specified), the red/green cell ratio (normalised) was 1.13 (inactive). This compound displayed a normalised cell number under setting [1] of 0.99. The compound further showed a normalised cell number under setting [2] of 1.12.

Turning to `C[C@@H]1CC[C@@]2(OC1)O[C@H]1CC3C4CC[C@H]5C[C@@H](O)CC[C@]5(C)C4CC[C@]3(C)[C@H]1[C@@H]2C` (stereo partly specified), the red/green cell ratio (normalised) is 0.88 (inactive). Also, the normalised cell number under setting [1] was determined as 1.17. The normalised cell number under setting [2] was 1.03.

Take `C[C@H]1OC(n2cc(F)c(=O)[nH]c2=O)C(O)[C@@H]1O` (stereo partly specified): the red/green cell ratio (normalised) is 0.91 (inactive). For the same compound, the normalised cell number under setting [1] was 1.27. Moreover, under setting [2], the normalised cell number amounted to 1.16.

Consider `C[C@@H]1[C@H](O)[C@@H](C)/C=C/C=C/C=C/C=C/C=C/C=C/C=C/[C@H](OC2O[C@H](C)[C@@H](O)[C@H](N)[C@@H]2O)C[C@@H]2O[C@](O)(C[C@@H](O)C[C@@H](O)[C@H](O)CC[C@@H](O)C[C@@H](O)CC(=O)O[C@H]1C)C[C@H](O)[C@H]2C(=O)O` (stereo partly specified), for which the red/green cell ratio (normalised) is 0.82 (inactive). The compound also registered a normalised cell number under setting [1] of 1.26. In addition, the normalised cell number under setting [2] stood at 1.03.

Regarding `COC(=O)C[C@H]1C2(C)CC34OC5(C)O[C@]6(C7/C(=C(/O)C(C)C)C(=O)O[C@@H](c8ccoc8)[C@]7(C)C(OC(C)=O)[C@@H](OC(C)=O)[C@]6(O5)C13C)[C@H](OC(C)=O)[C@@]4(O)C2OC(=O)C(C)C` (stereo partly specified), the red/green cell ratio (normalised) was 1.02 (inactive). This compound showed a normalised cell number under setting [1] of 1.08. Under setting [2], this compound had a normalised cell number of 1.1.

`O=C1N=NC(=O)N1c1ccccc1`: the red/green cell ratio (normalised) is 0.86 (inactive). This compound displayed a normalised cell number under setting [1] of 1.19. This compound had a normalised cell number under setting [2] of 1.03.

In the case of `C[C@H]1CC[C@@H](C(C)(C)O)CC2=C1CC[C@@H]2C`, the red/green cell ratio (normalised) was 1.27 (inactive). Moreover, the normalised cell number under setting [1] is 0.71. This compound also came in with a normalised cell number under setting [2] of 0.91.

For `CC(=O)C1=C(O)C=C2Oc3c(C(N)=O)c(O)cc(O)c3[C@@]2(C)C1=O`, the red/green cell ratio (normalised) is 1.13 (inactive). In addition, the normalised cell number under setting [1] turned out to be 0.92. Besides, the normalised cell number under setting [2] turned out to be 1.04.

On to `CC(=O)OC1CC(C)OC(=O)CCC(O)CC1=O` (stereo unspecified), for which the red/green cell ratio (normalised) was 0.98 (inactive). Moreover, the normalised cell number under setting [1] was 0.98. Moreover, the normalised cell number under setting [2] is 0.96.

`CC1(C)C2CCC1(C)C(O)C2` (stereo unspecified): the red/green cell ratio (normalised) is 1.2 (inactive). This compound came in with a normalised cell number under setting [1] of 0.75. Also, the normalised cell number under setting [2] is 0.9.

`C=C(C)n1cc(C(=O)O)c(=O)c2cc(F)c(N3CC[C@@H](CN)C3)c(OC)c21`: the red/green cell ratio (normalised) was 1.13 (inactive). This compound registered a normalised cell number under setting [1] of 1.07. The compound further displayed a normalised cell number under setting [2] of 1.21.

For the compound `O=c1c(O)cccc2cc(O)c(O)c(O)c12`, the red/green cell ratio (normalised) is 0.92 (inactive). In addition, the normalised cell number under setting [1] was 1.11. This compound showed a normalised cell number under setting [2] of 1.02.

Take `COC(=O)c1c(Cl)nc(Cl)c2ccccc12`: the red/green cell ratio (normalised) is 1.07 (inactive). Under setting [1], this compound came in with a normalised cell number of 0.85. The compound further gave a normalised cell number under setting [2] of 0.91.

In the case of `C[C@]12CCC3c4ccc(O)cc4C[C@@H](CCCCCCCCCS(=O)CCCC(F)(F)C(F)(F)F)C3C1CC[C@@H]2O` (stereo partly specified), the red/green cell ratio (normalised) is 1.23 (inactive). The normalised cell number under setting [1] amounted to 0.99. The normalised cell number under setting [2] came out at 1.21.

For `COC(=O)C[C@@H]1C2(C)C(=O)[C@@H](CC3=C4CC(=O)O[C@@H](c5ccoc5)[C@]4(C)CCC32)[C@H](OC(C)=O)C1(C)C` (stereo partly specified), the red/green cell ratio (normalised) was 1.06 (inactive). Besides, the normalised cell number under setting [1] stood at 0.96. The compound further registered a normalised cell number under setting [2] of 1.02.

With `CC1O[C@@H](Oc2c(-c3ccc(O)c(O)c3)oc3cc(O)cc(O)c3c2=O)[C@H](O)[C@H](O)[C@H]1O` (stereo partly specified), the red/green cell ratio (normalised) was 1.01 (inactive). In addition, the normalised cell number under setting [1] worked out at 1.01. The compound further came in with a normalised cell number under setting [2] of 1.02.

For `COC(=O)C[C@H]1C2(C)CC34OC5(C)O[C@]6(C7/C(=C(/OC)C(C)C)C(=O)O[C@@H](c8ccoc8)[C@]7(C)C(OC(=O)C(C)C)[C@@H](OC)[C@]6(O5)C13C)[C@H](OC)[C@@]4(OC)C2OC(C)=O` (stereo partly specified), the red/green cell ratio (normalised) is 0.95 (inactive). This compound registered a normalised cell number under setting [1] of 1.04. Under setting [2], this compound showed a normalised cell number of 1.
